For some of these results: Potency and affinity values are given separately.

Common to all, as to parameters: scale not given: direction of the effect not stated beside the values
Test [1] deals with Protein translocase subunit SecA (Escherichia coli (strain K12)) (UniProt P10408). In words: Assay to Identify E. coli SecA ATPase Inhibitors. Type of test: functional. The conditions noted are these: 30 µM.
In test [2] the target is T1, Ubiquitin-activating enzyme e1, putative (Leishmania donovani (strain BPK282A1)) (UniProt E9BSI1).
T1 sequence (whole entry): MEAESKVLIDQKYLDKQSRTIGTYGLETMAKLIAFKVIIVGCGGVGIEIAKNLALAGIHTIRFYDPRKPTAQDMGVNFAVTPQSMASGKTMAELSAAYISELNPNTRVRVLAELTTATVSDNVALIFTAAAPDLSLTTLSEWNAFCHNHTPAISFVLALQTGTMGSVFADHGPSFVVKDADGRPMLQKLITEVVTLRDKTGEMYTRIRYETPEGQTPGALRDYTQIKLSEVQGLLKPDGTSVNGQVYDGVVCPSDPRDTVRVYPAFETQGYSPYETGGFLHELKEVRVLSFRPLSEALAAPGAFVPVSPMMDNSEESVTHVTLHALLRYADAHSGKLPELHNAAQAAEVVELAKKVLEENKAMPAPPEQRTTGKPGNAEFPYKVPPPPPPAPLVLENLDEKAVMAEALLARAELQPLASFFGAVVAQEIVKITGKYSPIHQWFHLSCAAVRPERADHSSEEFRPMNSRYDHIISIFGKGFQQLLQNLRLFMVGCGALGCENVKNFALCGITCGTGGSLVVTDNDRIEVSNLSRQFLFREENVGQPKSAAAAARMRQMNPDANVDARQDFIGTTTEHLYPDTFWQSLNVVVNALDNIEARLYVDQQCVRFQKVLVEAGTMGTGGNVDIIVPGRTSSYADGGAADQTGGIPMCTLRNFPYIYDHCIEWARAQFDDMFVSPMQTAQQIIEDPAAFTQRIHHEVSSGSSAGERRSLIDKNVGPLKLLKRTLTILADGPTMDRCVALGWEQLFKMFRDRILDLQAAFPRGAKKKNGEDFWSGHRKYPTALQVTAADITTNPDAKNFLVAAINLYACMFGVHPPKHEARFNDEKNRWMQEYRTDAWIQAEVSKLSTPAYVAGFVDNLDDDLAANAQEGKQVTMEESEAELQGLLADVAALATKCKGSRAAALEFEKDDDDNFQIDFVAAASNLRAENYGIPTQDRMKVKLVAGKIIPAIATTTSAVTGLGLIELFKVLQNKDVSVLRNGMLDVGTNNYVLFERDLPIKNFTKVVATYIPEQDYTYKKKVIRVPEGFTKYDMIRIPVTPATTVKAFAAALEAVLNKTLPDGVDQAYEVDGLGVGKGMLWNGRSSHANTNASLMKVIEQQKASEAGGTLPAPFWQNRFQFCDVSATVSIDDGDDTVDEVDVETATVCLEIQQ
Kind of test: Leishmania donovani Ubiquitin Activating Enzyme (LdE1). The class given is functional. The conditions noted are these: 30 µM.

Test [3] concerns the target AMP-activated protein kinase, AMPK (Homo sapiens) (UniProt P54646+O43741+P54619+Q9UGJ0+Q9Y478+Q13131+Q9UGI9). In words: AMP-dependent Kinase enzyme assay. An in vitro enzyme assay that detects ADP turnover that is directly proportional to AMPK activity. This uses naive AMPK that is activated during the assay with MK-8722. Type of test: functional. The conditions noted are these: 30 µM.

Test [4] concerns the target Sialic acid-binding Ig-like lectin 9 (Homo sapiens) (UniProt Q9Y336). Kind of test: Hs-Siglec9 ALPHAscreen SOP 20170721. The conditions noted are these: 10 µM. (Alpha assays give light when donor and acceptor beads are brought close together.)
Another test has as its system Trypanosoma cruzi. Kind of test: Trypanosoma cruzi phosphomannomutase and mannose-1-phosphate guanylyltransferase assay. The class given is functional. The conditions noted are these: 10 µM.
For test [5], the target named is T2, Arginase-2, mitochondrial (Homo sapiens) (UniProt P78540).
T2 sequence (whole entry): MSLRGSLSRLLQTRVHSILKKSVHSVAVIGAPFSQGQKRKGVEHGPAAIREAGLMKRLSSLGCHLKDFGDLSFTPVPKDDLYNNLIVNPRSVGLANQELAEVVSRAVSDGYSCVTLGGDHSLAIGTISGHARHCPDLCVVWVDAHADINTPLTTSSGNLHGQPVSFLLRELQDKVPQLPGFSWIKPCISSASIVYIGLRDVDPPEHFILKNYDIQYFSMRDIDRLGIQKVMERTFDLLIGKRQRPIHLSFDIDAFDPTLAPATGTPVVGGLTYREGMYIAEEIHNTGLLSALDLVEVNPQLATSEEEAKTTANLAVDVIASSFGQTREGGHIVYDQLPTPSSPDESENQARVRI
Kind of test: in vitro enzyme assay to detect the production of urea directly proportional to the activity of Arginase II. Further: in the data most compounds retested in dose-response had high values. The conditions noted are these: 33.3 µM. The class given is functional.

The target in test [6] is T3, Proteasome subunit beta (Trypanosoma cruzi) (UniProt O96673).
T3 sequence (whole entry): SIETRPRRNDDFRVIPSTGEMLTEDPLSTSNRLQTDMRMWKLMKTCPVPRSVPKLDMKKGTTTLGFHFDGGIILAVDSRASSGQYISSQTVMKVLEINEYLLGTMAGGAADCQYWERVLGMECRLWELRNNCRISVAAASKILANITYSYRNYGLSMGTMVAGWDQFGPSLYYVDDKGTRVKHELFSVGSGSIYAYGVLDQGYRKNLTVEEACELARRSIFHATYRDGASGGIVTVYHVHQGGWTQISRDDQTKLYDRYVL
In words: Trypanosoma cruzi proteasome chymotrypsin-like activity (TcProtChymo) assay. Further: in the data most compounds retested in dose-response had high values. The conditions noted are these: 9.37 µM. The class given is functional.

The species named for the next test is Homo sapiens. In words: To identify inhibition of the IFN signalling (Jak-Stat) pathway via expression of an eGFP reporter gene under the control of an IFN-stimulated response element (ISRE) containing MxA promoter. The class given is functional. The conditions noted are these: 30 µM.
The target in test [7] is T4, Tyrosyl-tRNA synthetase, putative (Trypanosoma cruzi (strain CL Brener)) (UniProt Q4DSP6).
T4 sequence (whole entry): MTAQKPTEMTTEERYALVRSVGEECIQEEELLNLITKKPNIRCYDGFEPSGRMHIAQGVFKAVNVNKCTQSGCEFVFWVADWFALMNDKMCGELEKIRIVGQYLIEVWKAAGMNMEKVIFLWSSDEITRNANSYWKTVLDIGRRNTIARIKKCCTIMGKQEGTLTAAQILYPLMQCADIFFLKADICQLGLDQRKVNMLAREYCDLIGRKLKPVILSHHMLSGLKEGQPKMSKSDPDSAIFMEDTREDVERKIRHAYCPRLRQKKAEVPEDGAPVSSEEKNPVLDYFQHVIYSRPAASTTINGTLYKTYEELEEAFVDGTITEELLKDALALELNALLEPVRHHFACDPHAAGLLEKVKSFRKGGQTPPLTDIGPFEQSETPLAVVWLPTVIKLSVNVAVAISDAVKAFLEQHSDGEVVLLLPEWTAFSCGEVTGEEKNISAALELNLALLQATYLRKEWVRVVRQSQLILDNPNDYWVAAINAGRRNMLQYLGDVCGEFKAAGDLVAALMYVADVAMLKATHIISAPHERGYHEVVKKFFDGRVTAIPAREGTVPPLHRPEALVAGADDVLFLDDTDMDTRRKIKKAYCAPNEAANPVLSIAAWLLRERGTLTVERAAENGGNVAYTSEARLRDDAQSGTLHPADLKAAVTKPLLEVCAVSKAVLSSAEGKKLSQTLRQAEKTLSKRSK
In words: Trypanosoma cruzi tyrosyl tRNA synthetase (TcYRS) _High Tyrosine SOP. Further: in the data most compounds retested in dose-response had high values. The class given is functional. The conditions noted are these: 30 µM.

The target in test [8] is T4, Tyrosyl-tRNA synthetase, putative (Trypanosoma cruzi (strain CL Brener)). Kind of test: Trypanosoma cruzi tyrosyl tRNA synthetase (TcYRS) SOP. The class given is functional. The conditions noted are these: 30 µM.
Test [9] concerns the target Chromo domain-containing protein 1 (Saccharomyces cerevisiae (strain ATCC 204508 / S288c) (Baker's yeast)) (UniProt P32657). Kind of test: ScCHD-1 Enzyme Inhibition Assay. Further: in the data most compounds retested in dose-response had high values. The class given is functional. The conditions noted are these: 30 µM.

Chain of Sialic acid-binding Ig-like lectin 9 (Homo sapiens) (Q9Y336 whole entry): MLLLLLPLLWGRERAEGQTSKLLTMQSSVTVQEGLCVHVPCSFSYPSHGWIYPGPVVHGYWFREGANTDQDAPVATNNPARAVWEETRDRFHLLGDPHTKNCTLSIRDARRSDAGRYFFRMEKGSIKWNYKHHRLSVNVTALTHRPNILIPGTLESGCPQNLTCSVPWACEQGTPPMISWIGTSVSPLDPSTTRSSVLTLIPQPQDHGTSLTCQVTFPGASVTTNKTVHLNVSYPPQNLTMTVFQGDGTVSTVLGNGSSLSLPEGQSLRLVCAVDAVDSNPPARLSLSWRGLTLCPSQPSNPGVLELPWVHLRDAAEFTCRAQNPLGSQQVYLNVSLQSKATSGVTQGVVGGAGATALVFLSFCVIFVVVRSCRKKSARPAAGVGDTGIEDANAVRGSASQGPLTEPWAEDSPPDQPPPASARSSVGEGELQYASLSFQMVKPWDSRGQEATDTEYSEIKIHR
Chain of Chromo domain-containing protein 1 (Saccharomyces cerevisiae (strain ATCC 204508 / S288c) (Baker's yeast)) (P32657 whole entry, the tested form may be a part): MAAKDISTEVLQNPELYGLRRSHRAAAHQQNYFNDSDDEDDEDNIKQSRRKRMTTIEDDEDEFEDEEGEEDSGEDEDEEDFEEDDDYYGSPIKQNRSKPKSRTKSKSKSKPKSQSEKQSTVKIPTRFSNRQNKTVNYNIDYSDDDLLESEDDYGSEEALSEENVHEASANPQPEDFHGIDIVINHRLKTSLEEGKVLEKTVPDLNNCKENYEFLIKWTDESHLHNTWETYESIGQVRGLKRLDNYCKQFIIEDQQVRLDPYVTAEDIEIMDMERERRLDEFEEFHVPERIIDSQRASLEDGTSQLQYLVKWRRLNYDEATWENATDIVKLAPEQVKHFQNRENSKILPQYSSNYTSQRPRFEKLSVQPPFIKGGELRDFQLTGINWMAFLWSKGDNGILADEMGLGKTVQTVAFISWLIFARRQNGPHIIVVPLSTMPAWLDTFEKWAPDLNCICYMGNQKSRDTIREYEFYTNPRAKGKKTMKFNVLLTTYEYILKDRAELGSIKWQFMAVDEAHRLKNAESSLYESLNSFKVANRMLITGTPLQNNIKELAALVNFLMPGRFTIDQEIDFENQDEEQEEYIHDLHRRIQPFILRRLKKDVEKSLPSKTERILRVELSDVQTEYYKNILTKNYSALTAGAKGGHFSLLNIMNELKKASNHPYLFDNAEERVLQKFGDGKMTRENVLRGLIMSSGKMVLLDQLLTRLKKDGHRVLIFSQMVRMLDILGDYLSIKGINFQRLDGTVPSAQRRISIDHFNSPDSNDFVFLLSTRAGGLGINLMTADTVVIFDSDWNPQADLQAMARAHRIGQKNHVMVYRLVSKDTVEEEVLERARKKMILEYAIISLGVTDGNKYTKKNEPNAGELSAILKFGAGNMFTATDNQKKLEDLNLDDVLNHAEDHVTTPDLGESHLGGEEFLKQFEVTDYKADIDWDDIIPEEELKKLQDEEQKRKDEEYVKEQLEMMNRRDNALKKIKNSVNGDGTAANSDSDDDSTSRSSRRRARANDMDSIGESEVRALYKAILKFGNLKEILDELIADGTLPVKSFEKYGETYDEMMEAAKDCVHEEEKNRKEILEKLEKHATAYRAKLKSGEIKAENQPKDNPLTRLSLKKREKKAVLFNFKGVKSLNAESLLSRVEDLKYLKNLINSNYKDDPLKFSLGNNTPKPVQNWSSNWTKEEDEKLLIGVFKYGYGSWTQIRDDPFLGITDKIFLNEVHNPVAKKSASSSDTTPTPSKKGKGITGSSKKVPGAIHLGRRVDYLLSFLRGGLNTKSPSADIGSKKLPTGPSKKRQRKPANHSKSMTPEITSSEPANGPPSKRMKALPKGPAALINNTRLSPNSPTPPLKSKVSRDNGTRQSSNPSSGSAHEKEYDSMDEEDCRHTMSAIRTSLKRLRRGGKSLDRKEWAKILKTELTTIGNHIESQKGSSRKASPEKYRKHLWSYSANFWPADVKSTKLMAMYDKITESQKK
Chain of Protein translocase subunit SecA (Escherichia coli (strain K12)) (P10408 whole entry): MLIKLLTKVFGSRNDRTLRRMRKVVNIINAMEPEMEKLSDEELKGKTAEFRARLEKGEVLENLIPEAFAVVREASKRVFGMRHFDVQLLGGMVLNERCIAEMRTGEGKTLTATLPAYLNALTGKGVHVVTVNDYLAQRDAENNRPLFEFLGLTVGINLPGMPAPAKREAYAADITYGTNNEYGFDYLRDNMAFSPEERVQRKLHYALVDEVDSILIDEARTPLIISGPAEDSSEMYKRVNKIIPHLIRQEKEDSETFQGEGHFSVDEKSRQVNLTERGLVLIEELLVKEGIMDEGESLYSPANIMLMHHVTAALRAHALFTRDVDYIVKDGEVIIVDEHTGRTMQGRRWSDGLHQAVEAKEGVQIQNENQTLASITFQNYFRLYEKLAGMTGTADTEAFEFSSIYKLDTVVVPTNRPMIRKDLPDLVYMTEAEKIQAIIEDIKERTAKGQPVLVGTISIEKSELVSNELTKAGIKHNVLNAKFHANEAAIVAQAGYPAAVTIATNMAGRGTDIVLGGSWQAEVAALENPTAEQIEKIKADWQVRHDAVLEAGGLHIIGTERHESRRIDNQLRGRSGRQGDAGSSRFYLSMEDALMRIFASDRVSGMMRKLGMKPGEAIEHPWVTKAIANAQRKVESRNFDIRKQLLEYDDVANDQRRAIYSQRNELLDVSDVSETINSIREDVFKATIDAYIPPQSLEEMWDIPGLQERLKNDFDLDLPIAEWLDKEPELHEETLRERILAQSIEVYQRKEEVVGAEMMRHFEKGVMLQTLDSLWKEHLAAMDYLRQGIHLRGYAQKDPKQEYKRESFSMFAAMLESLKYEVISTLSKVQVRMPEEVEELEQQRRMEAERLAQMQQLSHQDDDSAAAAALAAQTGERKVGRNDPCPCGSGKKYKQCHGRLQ

As to `Cn1cc(C2CCCN2C(=O)CCCOc2ccc(F)cc2F)cn1` (stereo unspecified), the Percent Effect was -6.14% in [1]; 10.1% in test [2]; 1.86% in [3]; 9.73% in test [4]; -0.283% in the test on Trypanosoma cruzi; 1.9% in test [5]. Further, the Percent Effect in [6] is -3.36%; in the test filed under Homo sapiens, -0.895%; in test [7] it was 4.43%; in test [8] it was 3.8%; in test [9] it was -1.53%.

For `Cc1cnn(CC2CN(Cc3cccc(C(=O)N(C)C)c3)CCO2)c1` (stereo unspecified), the Percent Effect in test [1] was -2.21%; in test [2], 23.4%; in [3], -1.81%; in test [4], 0.495%; with Trypanosoma cruzi, 3.56%; in test [5] it was -7.83%. Also, the Percent Effect is 14.7% in test [6]; 14.3% in the test filed under Homo sapiens; 7.77% in test [7]; 19.5% in test [8]; -9.57% in test [9].

As for `Cc1ccc(N2CCCC(NCC(=O)NCC3CC3)C2)nn1` (stereo unspecified), the Percent Effect in test [1] was -4.97%; in [2], 6.33%; in test [3], -6.37%; in test [4] it was 2.61%; in the test with Trypanosoma cruzi, 1.13%; in [5] it was -1.94%. Also, the Percent Effect in test [6] is 15.8%; in the test listed under Homo sapiens it was -5.61%; in [7] it was 7.29%; in test [8] it was 15.2%; in [9] it was -25.7%.

In the case of `CN1CCN(Cc2nnc(C3CCN(CC4CC4)CC3)n2C)CC1`, the Percent Effect in test [1] stood at 0.271%; in [2] it was 8.22%; in [3] it was 4.92%; in test [4], 1.71%; in the test with Trypanosoma cruzi, 3.13%; in test [5], 7.27%. The Percent Effect is 13.3% in test [6]; 22.3% in the test listed under Homo sapiens; 8.6% in [7]; 17.5% in test [8]; -3.38% in test [9].

In the case of `O=C(CCc1nc2cccnc2[nH]1)NCc1cccnc1`, the Percent Effect in test [1] is -3.19%; in [2] it was 25.3%; in [3], -5.37%; in [4], 0.97%; in the test with Trypanosoma cruzi, 3.34%; in test [5], -0.88%. For the same compound, the Percent Effect in test [6] is 15.5%; in the test filed under Homo sapiens, 9.81%; in test [7], 8.47%; in [8], 15.4%; in test [9] it was -10.2%.

As to `Cc1nc(C)n(CC2CCCCN2CC(=O)Nc2ccncc2)n1` (stereo unspecified), the Percent Effect was 1.21% in test [1]; 23.4% in test [2]; -4.4% in [3]; -2.19% in [4]; -9.74% with Trypanosoma cruzi; 3.56% in [5]. Moreover, the Percent Effect in [6] was 8.11%; in the test filed under Homo sapiens, 27.5%; in test [7] it was 5.83%; in test [8] it was -2.44%; in test [9], -9.59%.

With `c1cncc(OCc2noc3c2CN(Cc2ccoc2)CC3)c1`, the Percent Effect in [1] is -1.69%; in test [2], 22.7%; in [3], -8.08%; in test [4] it was -0.376%; in the test on Trypanosoma cruzi, 3.93%; in test [5], -2.99%. The Percent Effect in test [6] is 22.7%; in the test filed under Homo sapiens, 8.21%; in [7], 5.29%; in test [8], 15.4%; in test [9] it was -11.2%.

For the compound `CN(Cc1ccc(OC(F)F)cc1)C(=O)CS(=O)(=O)c1ccc(Cl)cc1`, the Percent Effect in test [1] is -4.93%; in [2], -2.7%; in test [3] it was -0.333%; in test [4], 6.3%; with Trypanosoma cruzi it was 8.49%; in test [5], -1.91%. For the same compound, the Percent Effect in test [6] is 0.345%; in the test listed under Homo sapiens, 3.29%; in [7], -5.82%; in test [8] it was 0%; in [9], -1.75%.

For `CC(NC(=O)NCCCO)c1ccc2c(c1)OCCO2` (stereo unspecified), the Percent Effect is -1.5% in test [1]; 16.2% in [2]; 0.694% in [3]; -1.77% in test [4]; 1.76% in the test on Trypanosoma cruzi; 3.51% in [5]. The Percent Effect in [6] is 14.2%; in the test filed under Homo sapiens it was 2.1%; in test [7] it was 4.95%; in [8], 28.1%; in test [9], -6.78%.

Regarding `c1ccc(-c2noc(CN3CCOC(Cn4cccn4)C3)n2)nc1` (stereo unspecified), the Percent Effect in test [1] is -0.328%; in [2] it was 0%; in test [3] it was 4.78%; in test [4] it was 8.36%; in the test with Trypanosoma cruzi, 0.188%; in [5], -1.53%. Further, the Percent Effect was 3.51% in test [6]; 6.16% in the test filed under Homo sapiens; -0.49% in test [7]; -2.44% in test [8]; 4.99% in test [9].

Take `CC(=O)Nc1nc(C(=O)N2CCCC(c3cc(C)[nH]n3)C2)cs1` (stereo unspecified): the Percent Effect in test [1] is -6.81%; in test [2], -28.9%; in test [3], -1.06%; in test [4], 8.53%; in the test on Trypanosoma cruzi, 6.63%; in test [5], 0.36%. Further, the Percent Effect in [6] was 2.28%; in the test filed under Homo sapiens it was 2.32%; in test [7], 4.43%; in test [8], 11.1%; in [9], 0.638%.

These data come from ChEMBL document CHEMBL3988442, “University of Dundee, Small-Polar-MMV Screening Library” (2021).
